Assay results from PubChem BioAssay (Tox21).
Results filed as inconclusive are left out. Unmarked numbers belong to inactive results. Calls of active or inactive are those of the source. The call rests on the fitted dose curve.

The compounds below were run against Beta-2 adrenergic receptor (Homo sapiens) (UniProt P07550) (assay: Adrenergic beta2 receptor (ADRB2) small molecule antagonists, cell-based qHTS assay (AID 1963592; further: nearly all actives have a fitted effect of over 50% in size)). Conditions: CHO-ADRB2 cells, isoproterenol-stimulated cAMP HTRF ratio, 0.5 h; series mostly up to 92.4 µM; activity change, negative = inhibition: at the top concentration.
Source text: U.S. Tox21 Program National Center for Advancing Translational Sciences [NCATS] Division of Preclinical Innovation [DPI] U.S. Environmental Protection Agency [EPA] National Institutes of Environmental Health Sciences [NIEHS] National Toxicology Program [NTP] U.S. Food and Drug Administration [FDA] Tox21 Assay Overview: Beta adrenergic receptors (Beta-ARs) belong to the G-protein coupled receptor (GPCR) superfamily, includes three subtypes - beta1, beta2, and beta3. Beta1-AR is the predominant receptor subtype expressed in the heart, and beta2-AR is expressed in the kidney, lung, blood vessel and in the heart, and beta3 is found in the adipocytes. Beta1 and 2 ARs couple to Gs protein and elevate cyclic adenosine mono phosphate (cAMP), which activates protein kinase A and leads to the downstream signaling responsible for the physiological actions. Beta-AR agonists or antagonists are the most prescribed therapeutic agents for heart failure and asthma, and these were one of the first target receptors for the rational drug design. Tox21 10K compound library was screened using the cAMP-Gs dynamic assay (Cisbio Bioassays, Shelton, CT) to identify agonists/antagonists of the Gs-coupled human adrenergic, beta2 receptor (ADRB2) in the CHO-ADRB2 cell line (Codex BioSolutions, Inc. Gaithersburg, MD), which stably over-expresses ADRB2. The principle of cAMP-Gs dynamic assay is based on HTRF technology, which facilitates the fluorescence resonance energy transfer (FRET) between donor Europium cryptate and acceptor d2-labeled cAMP. The cAMP generated within cells competes with the red acceptor, d2-labled cAMP, for binding to the monoclonal anti-cAMP-cryptate (Europium donor). An increase in intracellular cAMP leads to the disruption of FRET signal, and the signal is inversely proportional to the cAMP concentration. Propranolol HCl (Sigma-Aldrich, St. Louis, MO) was used as a positive control in the screening.
Tox21 Assay Protocol Summary: CHO-ADRB2 cells were dispensed at 1,000/well in 4uL assay medium into white/solid 1536-well plates (Greiner Bio-One North America Inc., Monroe, NC) using a Multidrop Combi dispenser (ThermoFisher Scientific, Waltham, MA). The assay plates were incubated at 37C and 5% CO2 for an overnight (18-20hr). Then positive control and test compounds dissolved in DMSO were transferred to the assay plates at 23nL using a Pintool station (Wako, San Diego, CA). Following the compound and positive control transfer, 1uL agonist-stimulation mix containing 1nM Isoproterenol HCl, 100uM IBMX and 25uM Ro-20-1724 was added to each well of the assay plates using BioRAPTR Flying Reagent Dispenser (FRD, Beckman Coulter, Brea, CA). The assay plates were incubated at room temperature for 0.5hr. Then 2.5ul each d2-labled cAMP and anti-cAMP-cryptate solutions were added separately to each well of the assay plates using an FRD and the assay plates were incubated at room temperature for 1hr. The fluorescence signal was measured at two different wavelengths (665nm and 615nm) using an Envision plate reader (Perkin Elmer, Shelton, CT). Data were expressed as the ratio of 665 nm/615 nm.
On the % scale 0 is the no-effect control and ±100 the full control effect; potency means the concentration at half of the fitted maximal effect.

Chain of Beta-2 adrenergic receptor (Homo sapiens) (P07550 whole entry, looked up): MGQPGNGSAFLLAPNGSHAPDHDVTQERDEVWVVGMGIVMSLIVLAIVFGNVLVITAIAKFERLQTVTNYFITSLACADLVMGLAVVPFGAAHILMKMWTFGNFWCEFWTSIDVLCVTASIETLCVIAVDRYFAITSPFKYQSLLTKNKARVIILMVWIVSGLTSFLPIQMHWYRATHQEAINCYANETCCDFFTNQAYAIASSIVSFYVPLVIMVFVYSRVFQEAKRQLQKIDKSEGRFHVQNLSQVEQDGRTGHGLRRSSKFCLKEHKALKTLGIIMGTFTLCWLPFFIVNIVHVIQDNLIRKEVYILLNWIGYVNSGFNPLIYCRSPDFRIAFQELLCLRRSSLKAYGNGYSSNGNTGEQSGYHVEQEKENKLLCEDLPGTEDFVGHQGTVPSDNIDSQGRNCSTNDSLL

With `CC(C)C1CCC(Cc2ccc(Cl)cc2)C1(O)Cn1cncn1` (stereo not given) the Potency was 30.3 µM (active).
`CC[C@H](C)[C@H]1O[C@]2(C=C[C@@H]1C)C[C@@H]1C[C@@H](C/C=C(\C)[C@@H](O[C@H]3C[C@H](OC)[C@@H](O[C@H]4C[C@H](OC)[C@@H](NC)[C@H](C)O4)[C@H](C)O3)[C@@H](C)/C=C/C=C3\CO[C@@H]4[C@H](O)C(C)=C[C@@H](C(=O)O1)[C@]34O)O2` was tested, and the Potency was 43.3 µM (active).
In the case of `CC(=O)[O][Sn]([c]1ccccc1)([c]1ccccc1)[c]1ccccc1`, the Potency is reported as 61.1 µM (active).
With `CCC[CH2][Sn]([CH2]CCC)([CH2]CCC)[O]C(=O)c1ccccc1` the Potency was 0.864 µM (active).

First: O=[N+]([O-])c1ccc(Nc2ccccc2)cc1
Second: O=[N+]([O-])c1ccc(CCl)cc1
The “activity change, negative = inhibition” value of the first is lower: -24.5% for the first, 0.212% for the second.

Compared with `CN/C(=N\[N+](=O)[O-])NCc1cnc(Cl)s1`, `O=[N+]([O-])c1cccc(CCl)c1` is lower in “activity change, negative = inhibition” value: 6.4% for the first, -22% for the second.

Compared with `CC(C)(COCC1CO1)COCC1CO1` (stereo not given), `CC(Cc1ccc(C(C)(C)C)cc1)CN1C[C@@H](C)O[C@@H](C)C1` (stereo not given in full) is lower in “activity change, negative = inhibition” value: 1.41% for the first, -19.8% for the second.

Going from `COC(=O)C(C)Oc1ccc(Oc2ccc(Cl)cc2Cl)cc1` (stereo not given) to `Fc1ccc(Oc2ccnc3cc(Cl)cc(Cl)c23)cc1`, the “activity change, negative = inhibition” value falls from -0.901% to -9.37%.

First: Cc1cc2c3c(c1)C(c1ccccc1)=N[C@@H](NC(=O)c1ccncc1)C(=O)N3CC2
Second: Cc1cc(C)c(C(=O)P(=O)(C(=O)c2c(C)cc(C)cc2C)c2ccccc2)c(C)c1
The “activity change, negative = inhibition” value of the first is lower: -26.9% for the first, 2.58% for the second.

Compared with `O=[N+]([O-])O.O=[N+]([O-])O.[Cd]`, `O=[N+]([O-])C(Br)Br` is higher in “activity change, negative = inhibition” value: -9.28% for the first, -3.37% for the second.

Going from `CO/N=C(/C1=NOCCO1)c1ccccc1Oc1ncnc(Oc2ccccc2Cl)c1F` to `CO/C=C(/C(=O)OC)c1ccccc1COc1cccc(C(F)(F)F)n1`, the “activity change, negative = inhibition” value rises from 1.93% to 6.57%.

Compared with `O=[N+]([O-])c1ccc(Oc2ccc(C(F)(F)F)cc2[N+](=O)[O-])cc1`, `O=C(Nc1ccc(F)cc1F)c1cccnc1Oc1cccc(C(F)(F)F)c1` is lower in “activity change, negative = inhibition” value: -6.24% for the first, -13.1% for the second.

First: CCS(=O)(=O)c1cccnc1S(=O)(=O)NC(=O)Nc1nc(OC)cc(OC)n1
Second: CCOc1cc(OP(=S)(OC)OC)nc(CC)n1
The “activity change, negative = inhibition” value of the first is higher: 8.16% for the first, -1.04% for the second.

Going from `FC(Cl)(Cl)C(F)(Cl)Cl` to `ClC(Cl)C(Cl)(Cl)Cl`, the “activity change, negative = inhibition” value falls from 13% to -6.8%.

Compared with `CCCCN(CCCC)C(=S)[S-].CCCCN(CCCC)C(=S)[S-].[Zn+2]`, `CCCCCCCCCCCCCN1CC(C)OC(C)C1` (stereo not given) is higher in “activity change, negative = inhibition” value: -12.2% for the first, -0.214% for the second.

Going from `OCCCBr` to `BrCCCCBr`, the “activity change, negative = inhibition” value falls from -0.685% to -16.9%.

Going from `O=C(Cl)c1ccc(Cl)cc1` to `Nc1ccc(Cl)cc1C(=O)c1ccccc1`, the “activity change, negative = inhibition” value rises from 0.371% to 0.637%.

First: O=[N+]([O-])c1cc(Cl)c(Cl)cc1Cl
Second: O=[N+]([O-])c1cccc2cccnc12
The “activity change, negative = inhibition” value of the first is lower: -0.449% for the first, 2.13% for the second.

Compared with `N#Cc1sc2c(=O)c3ccccc3c(=O)c=2sc1C#N`, `CCOP(=S)(OCC)Oc1ccc(S(C)=O)cc1` (stereo not given) is higher in “activity change, negative = inhibition” value: 3.92% for the first, 5.35% for the second.

Compared with `C=CCOC(C)=O`, `[F][Sn]([c]1ccccc1)([c]1ccccc1)[c]1ccccc1` is higher in “activity change, negative = inhibition” value: 1.25% for the first, 18.2% for the second.

`[Cl][Sn]([c]1ccccc1)([c]1ccccc1)[c]1ccccc1` showed an activity change, negative = inhibition of 1.04% [at 19 µM].

For `N#CN`, the “activity change, negative = inhibition” value was -5.64% [at 240 µM].

Going from `CCc1ccc(C2CCNCC2)cc1` to `CC(=O)[C@H]1CC[C@H]2[C@@H]3CC[C@H]4C[C@H](O)CC[C@]4(C)[C@H]3C(=O)C[C@]12C`, the “activity change, negative = inhibition” value rises from -16.1% [at 42.5 µM] to -0.658% [at 42.5 µM].
